Assay results as given in PubChem BioAssay (NCATS).
Values joined by “and” are separate entries in the source; they are usually repeats but may differ in a detail not shown here. Equal entries are not always repeated. Inconclusive results are not listed. A structure can be active in one record and inactive in another. Active and inactive are the calls of the source. Unless noted, the call rests on the fitted dose curve; in most records, active means well fitted curve in the direction sought with a large enough effect; inconclusive means small, poorly fitted or top-dose-only effect, or another doubt; inactive means no such curve, though single readings can be large; an effect the other way counts as inactive or inconclusive.

Tests used:
[1] = target: Ubiquitin carboxyl-terminal hydrolase 2 (Homo sapiens) (UniProt O75604); assay: qHTS Validation Assay for Inhibitors of Ubiquitin-specific Protease USP2a Using CHOP2 as the Reporter (AID 463106); further: potency means the concentration at half of the fitted maximal effect
Outline: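 10nM USP2 core + cpd, 30min RT; add 25nM Ub-CHOP2/25nM substrate; 60min RT; FI 485/531nm. Buffer Tris pH 8.0, CaCl2, BME, CHAPS. Norm. to NEM = 100% inhibition; time-zero read flags fluorescent artifacts.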

[2] = target: DNA polymerase III PolC-type (Bacillus subtilis (strain 168)) (UniProt P13267); assay: qHTS Validation Assay for the Inhibitors of DNA Replication in Gram-Positive Bacteria (AID 485295); further: potency means the concentration at half of the fitted maximal effect
Outline: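 Double-stranded DNA product detected by PicoGreen fluorescence after EDTA quench. Compound incubated with B. subtilis holoenzyme (PolC, beta subunit, SSB, primase) before substrate addition; primed replication of M13Gori with dNTPs and NTPs at room temperature; DMSO defines 0% inhibition.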

[3] = qHTS Validation Assay to Find Inhibitors of Chronic Active B-Cell Receptor Signaling (AID 485345; active means well fitted curve in the direction sought with a large enough effect in the main read-out, with a control signal flat, not every such curve was filed as active)
Outline: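 Read-out: ratio of filter-corrected green (IkappaBalpha fusion) to red (native) luciferase signal in doxycycline-induced TMD8 cells after 4 h at 37C. Titration spanned 46 uM–3 nM; Data were normalised to basal cells and 10 uM MG-132 wells.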

[4] = target: Beta-2 adrenergic receptor (Homo sapiens) (UniProt P07550); assay: qHTS validation assay of beta-arrestin-biased ligands of beta2-adrenergic receptor (AID 485366)
Outline: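 Values derive from curve-fitted %Activity of a luminescent beta-arrestin recruitment reporter; compounds tested up to 46 microM on Tango cells for 18 hr at 37 degrees C, 5% CO2.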

[5] = Quantitative high throughput screen for delayed death inhibitors of the malarial parasite plastid, 96 hour incubation (AID 488745);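 further: luciferase-expressing P. falciparum in erythrocytes at 2% hematocrit and 0.1% parasitemia; series mostly up to about 29 µM; nearly all actives have a fitted effect of over 70% in size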
Outline: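 Growth of reporter-bearing P. falciparum in red cells is measured after 96 h with compound, covering two erythrocytic cycles. Luminescence from the integrated luciferase serves as the growth signal.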

[6] = Quantitative high throughput screen for delayed death inhibitors of the malarial parasite plastid, 48 hour incubation (AID 488752); further: nearly all actives have a fitted effect of over 65% in size; further: potency means the concentration at half of the fitted maximal effect
Outline: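 One parasite generation (48 h, 37 C, 5% CO2) of luciferase-reporter P. falciparum in erythrocytes is run with test compound; decreased luminescence indicates inhibited growth.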

[7] = target: Thioredoxin reductase 1, cytoplasmic (Rattus norvegicus) (UniProt O89049); assay: qHTS Assay for Substrates of Mammalian Selenoprotein Thioredoxin Reductase 1 (TrxR1) (AID 488772);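 further: NADPH fluorescence in the first read after selenite addition and not the 8 min delta; series mostly up to about 57 µM; a drop in NADPH fluorescence below the no-compound background marks a TrxR1 substrate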
Outline: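 Quantitative HTS in Tris-HCl buffer at pH 7.5 with EDTA and Tween-20, using rat TrxR1, 400 uM NADPH and 400 uM selenite (final). A fall in initial NADPH fluorescence relative to background marked substrate behaviour.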

[8] = target: Flap endonuclease 1 (Homo sapiens) (UniProt P39748); assay: qHTS Validation Assay for the Inhibitors of Human Flap endonuclease 1 (FEN1) (AID 488816); further: potency means the concentration at half of the fitted maximal effect
Outline: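 Readings taken at 0 and 15 min after starting the reaction with 50 nM (final) substrate supplied the signal. Compounds had first sat with 10 nM FEN1 reagent for 15 min at room temperature. Values come from Hill-equation concentration-response fits.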

[9] = target: M-phase phosphoprotein 8 (Homo sapiens) (UniProt Q99549); assay: qHTS Validation Assay for Inhibitors for MPP8 Chromodomain Interactions with Methylated Histone Tails (AID 488949); further: nearly all actives have a fitted effect of over 55% in size; further: potency means the concentration at half of the fitted maximal effect
Outline: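 AlphaScreen proximity signal from streptavidin donor and Ni-chelate acceptor beads (10 ug/mL each) reported binding of MPP8 to trimethyl-K9 H3(1-18) peptide, both at 50 nM. The complex formed 30 min before a 30 min compound exposure at room temperature, in PBS pH 7.4.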

[10] = target: Chromobox protein homolog 1 (Homo sapiens) (UniProt P83916); assay: qHTS Validation Assay for Inhibitors of HP1-beta Chromodomain Interactions with Methylated Histone Tails (AID 488953); further: nearly all actives have a fitted effect of over 50% in size; further: potency means the concentration at half of the fitted maximal effect
Outline: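 Measured as loss of AlphaScreen luminescence from streptavidin donor and nickel acceptor beads (10 ug/mL final) bridging HP1-beta and biotin-H3(1-18)K9me3, each 50 nM. Compounds met the preassembled complex for 30 min at RT.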

[11] = target: Methanococcus maripaludis chaperonin (MmCpn) (UniProt Q6LX38); assay: High-Throughput Screening for Modulators of Cytosolic Chaperonin Activity: MmCpn Primary Screen (AID 488978);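 further: 50 nM MmCpn enzyme hydrolysing 30 µM ATP at 37 °C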
Outline: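 ATPase activity of 50 nM MmCpn was assayed with 30 uM ATP, 10 minutes at 37C, after a 5 min compound preincubation at room temperature. ADP production was read as HTRF emission at 590 and 665 nm.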

[12] = target: Transient receptor potential cation channel subfamily V member 1 (Homo sapiens) (UniProt Q8NER1); assay: HTS Assay for Compounds that Act as Enhancers of the Vanilloid Receptor 1 (AID 488979)
Outline: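 Calcium influx kinetics via Fluo-8 (480/520 nm) in TRPV1-expressing cells, 2000/well cultured overnight at 35.5C. Compound-alone read 3 min (agonist phase), followed by EC20 capsaicin challenge for 2 min (enhancer phase).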

[13] = target: Thyrotropin receptor (Homo sapiens) (UniProt P16473); assay: qHTS Assay for Antagonists of the Thyroid Stimulating Hormone Receptor (AID 488980); further: series mostly up to about 58 µM
Outline: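 Inhibition of cAMP raised by EC80 TSH (4 nM final) was read by HTRF, with lysate cAMP competing against cAMP-d2 for cryptate antibody after 30 min at room temperature. The cells were transfected HEK293 held in phosphodiesterase inhibitor RO 20-1724 at 70 uM.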

[14] = target: D(1A) dopamine receptor (Homo sapiens) (UniProt P21728); assay: HTS Assay for Allosteric Agonists of the Human D1 Dopamine Receptor: Primary Screen for Agonists (AID 488981)
Outline: (§1)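 Calcium flux in an inducible, force-coupled HEK293 Trex D1 line (overnight at 30 C): agonist mode is the 180 s kinetic read after compound; potentiator mode is the following 180 s read after dopamine at EC20.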

[15] = target: D(1A) dopamine receptor (Homo sapiens) (UniProt P21728); assay: HTS Assay for Allosteric Agonists of the Human D1 Dopamine Receptor: Primary Screen for Potentiators (AID 488982)
Outline: as §1

[16] = target: D(1A) dopamine receptor (Homo sapiens) (UniProt P21728); assay: HTS Assay for Allosteric Agonists of the Human D1 Dopamine Receptor: Primary Screen for Antagonists (AID 488983);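 further: calcium flux response to an EC80 dopamine challenge measured with no-wash dye; nearly all actives have a fitted effect of over 65% in size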
Outline: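 Screening of inducible HEK293 T-REx D1 cells: compound first, EC80 dopamine 180 s later, each phase read kinetically for calcium over 180 s.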

[17] = target: Tyrosyl-DNA phosphodiesterase 1 (Homo sapiens) (UniProt Q9NUW8); assay: Confirmation Assay for Inhibitors of Tyrosyl-DNA Phosphodiesterase (TDP1) (AID 489007); settings: recombinant human TDP1 enzymatic activity, dose-response; further: potency means the concentration at half of the fitted maximal effect; nearly all actives have a fitted effect of over 40% in size
Outline: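 Confirmation of primary-screen follow-ups in a qHTS format. Substrate cleavage by Tdp1 (1 nM) of a 3'-phosphotyrosine-FITC, 5'-biotin oligo (15 nM) was monitored as decreased AlphaScreen signal after a 5 min room-temperature reaction.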

[18] = target: Tumor susceptibility gene 101 protein (Homo sapiens) (UniProt Q99816); assay: qHTS Validation Assay for Iinhibitors of HIV-1 Budding by Blocking the Interaction of PTAP/TSG101 (AID 485342; calls by dose curve)
Outline: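 Fluorescence polarization of 50 nM FITC-PTAP peptide bound to 10 uM Tsg101 binding domain was read after 20 min room-temperature incubation with compounds, in 10 mM HEPES pH 7.5, 0.15 M NaCl, 0.01% Tween 20.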

[19] = target: Thioredoxin reductase 1, cytoplasmic (Rattus norvegicus) (UniProt O89049); assay: qHTS Assay for Inhibitors of Mammalian Selenoprotein Thioredoxin Reductase 1 (TrxR1) (AID 488773); settings: Potency: inhibition;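 further: drop in NADPH fluorescence over an 8 min run after selenite addition; series mostly up to about 57 µM; nearly all actives have a fitted effect of over 40% in size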
Outline: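 Steps: enzyme (90 nM) plus NADPH (400 uM final), 5 min at ~22 deg C; compound added, 15 min; selenite (400 uM final) added; fluorescence followed for 8 min. Concentration-response curves derived from the normalized delta values.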

Measured: Potency

Sequence of M-phase phosphoprotein 8 (Homo sapiens) (Q99549 whole entry, looked up): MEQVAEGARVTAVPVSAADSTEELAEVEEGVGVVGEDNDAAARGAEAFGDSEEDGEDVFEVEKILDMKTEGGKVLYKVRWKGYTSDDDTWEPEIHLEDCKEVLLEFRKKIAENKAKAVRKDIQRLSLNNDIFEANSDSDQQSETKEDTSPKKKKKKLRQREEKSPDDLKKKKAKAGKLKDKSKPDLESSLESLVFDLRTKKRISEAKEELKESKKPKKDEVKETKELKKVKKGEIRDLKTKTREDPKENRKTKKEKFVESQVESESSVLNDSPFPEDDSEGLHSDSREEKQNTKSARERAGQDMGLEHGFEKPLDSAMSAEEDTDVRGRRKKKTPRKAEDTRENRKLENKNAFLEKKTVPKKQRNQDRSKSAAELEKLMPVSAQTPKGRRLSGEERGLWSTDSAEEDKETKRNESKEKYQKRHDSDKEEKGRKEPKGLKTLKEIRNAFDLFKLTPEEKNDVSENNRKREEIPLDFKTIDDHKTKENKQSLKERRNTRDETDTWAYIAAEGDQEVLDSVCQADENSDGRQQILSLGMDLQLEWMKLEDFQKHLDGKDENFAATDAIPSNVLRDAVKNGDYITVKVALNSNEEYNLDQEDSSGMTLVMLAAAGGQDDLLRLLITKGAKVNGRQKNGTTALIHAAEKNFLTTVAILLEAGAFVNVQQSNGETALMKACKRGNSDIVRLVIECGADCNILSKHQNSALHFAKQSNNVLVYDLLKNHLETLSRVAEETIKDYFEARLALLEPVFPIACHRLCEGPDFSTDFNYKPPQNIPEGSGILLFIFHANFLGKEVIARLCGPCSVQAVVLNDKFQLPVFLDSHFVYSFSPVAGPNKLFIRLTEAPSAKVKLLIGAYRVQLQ
Sequence of Methanococcus maripaludis chaperonin (MmCpn) (Q6LX38 1-543): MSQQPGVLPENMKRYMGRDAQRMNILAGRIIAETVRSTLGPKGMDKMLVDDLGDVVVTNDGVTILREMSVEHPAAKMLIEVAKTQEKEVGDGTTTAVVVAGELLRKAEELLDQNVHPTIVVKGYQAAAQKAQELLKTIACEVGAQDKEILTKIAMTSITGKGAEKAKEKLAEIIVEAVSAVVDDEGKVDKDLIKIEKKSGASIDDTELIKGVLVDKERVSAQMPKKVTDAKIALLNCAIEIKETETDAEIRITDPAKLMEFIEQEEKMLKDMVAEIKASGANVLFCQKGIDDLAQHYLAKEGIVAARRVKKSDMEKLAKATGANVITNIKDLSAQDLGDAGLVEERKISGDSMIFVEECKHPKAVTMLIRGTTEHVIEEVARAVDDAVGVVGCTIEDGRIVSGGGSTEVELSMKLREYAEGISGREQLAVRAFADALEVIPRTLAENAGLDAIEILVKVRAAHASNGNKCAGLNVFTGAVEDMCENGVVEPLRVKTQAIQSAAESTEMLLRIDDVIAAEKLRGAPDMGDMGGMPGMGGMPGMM
Sequence of Transient receptor potential cation channel subfamily V member 1 (Homo sapiens) (Q8NER1 whole entry, looked up): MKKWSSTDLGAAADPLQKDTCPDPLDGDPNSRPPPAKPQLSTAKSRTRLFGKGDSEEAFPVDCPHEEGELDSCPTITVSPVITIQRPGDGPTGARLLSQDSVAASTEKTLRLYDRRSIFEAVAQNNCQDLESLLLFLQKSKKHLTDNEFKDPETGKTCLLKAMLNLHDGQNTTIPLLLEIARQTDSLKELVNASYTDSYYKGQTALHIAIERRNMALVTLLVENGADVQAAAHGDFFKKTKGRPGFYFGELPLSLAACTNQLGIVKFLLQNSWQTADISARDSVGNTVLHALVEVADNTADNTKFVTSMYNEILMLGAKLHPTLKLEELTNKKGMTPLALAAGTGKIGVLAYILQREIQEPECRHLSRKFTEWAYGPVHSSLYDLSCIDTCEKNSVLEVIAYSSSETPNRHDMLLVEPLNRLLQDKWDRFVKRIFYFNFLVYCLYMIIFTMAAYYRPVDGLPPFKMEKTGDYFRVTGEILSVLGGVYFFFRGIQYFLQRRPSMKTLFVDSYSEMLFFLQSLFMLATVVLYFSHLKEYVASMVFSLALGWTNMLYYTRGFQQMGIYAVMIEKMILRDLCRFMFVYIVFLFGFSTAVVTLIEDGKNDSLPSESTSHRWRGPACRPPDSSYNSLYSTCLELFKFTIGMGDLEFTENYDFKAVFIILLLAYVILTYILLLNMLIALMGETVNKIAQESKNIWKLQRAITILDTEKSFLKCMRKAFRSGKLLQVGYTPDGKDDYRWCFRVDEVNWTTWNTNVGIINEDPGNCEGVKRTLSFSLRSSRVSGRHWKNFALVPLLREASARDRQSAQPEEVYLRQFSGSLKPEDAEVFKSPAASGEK
Sequence of D(1A) dopamine receptor (Homo sapiens) (P21728 whole entry, looked up): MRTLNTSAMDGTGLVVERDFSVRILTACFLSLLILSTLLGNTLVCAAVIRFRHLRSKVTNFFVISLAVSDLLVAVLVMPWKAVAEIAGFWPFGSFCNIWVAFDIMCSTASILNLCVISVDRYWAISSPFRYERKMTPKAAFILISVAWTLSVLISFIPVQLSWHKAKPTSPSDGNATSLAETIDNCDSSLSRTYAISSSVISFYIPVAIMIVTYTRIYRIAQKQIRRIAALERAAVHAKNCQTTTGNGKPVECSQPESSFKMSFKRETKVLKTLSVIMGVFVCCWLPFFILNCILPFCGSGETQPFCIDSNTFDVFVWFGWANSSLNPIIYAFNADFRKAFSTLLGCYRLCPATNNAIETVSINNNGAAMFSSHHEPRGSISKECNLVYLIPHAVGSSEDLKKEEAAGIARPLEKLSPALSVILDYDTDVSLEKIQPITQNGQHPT
Sequence of DNA polymerase III PolC-type (Bacillus subtilis (strain 168)) (P13267 whole entry, looked up): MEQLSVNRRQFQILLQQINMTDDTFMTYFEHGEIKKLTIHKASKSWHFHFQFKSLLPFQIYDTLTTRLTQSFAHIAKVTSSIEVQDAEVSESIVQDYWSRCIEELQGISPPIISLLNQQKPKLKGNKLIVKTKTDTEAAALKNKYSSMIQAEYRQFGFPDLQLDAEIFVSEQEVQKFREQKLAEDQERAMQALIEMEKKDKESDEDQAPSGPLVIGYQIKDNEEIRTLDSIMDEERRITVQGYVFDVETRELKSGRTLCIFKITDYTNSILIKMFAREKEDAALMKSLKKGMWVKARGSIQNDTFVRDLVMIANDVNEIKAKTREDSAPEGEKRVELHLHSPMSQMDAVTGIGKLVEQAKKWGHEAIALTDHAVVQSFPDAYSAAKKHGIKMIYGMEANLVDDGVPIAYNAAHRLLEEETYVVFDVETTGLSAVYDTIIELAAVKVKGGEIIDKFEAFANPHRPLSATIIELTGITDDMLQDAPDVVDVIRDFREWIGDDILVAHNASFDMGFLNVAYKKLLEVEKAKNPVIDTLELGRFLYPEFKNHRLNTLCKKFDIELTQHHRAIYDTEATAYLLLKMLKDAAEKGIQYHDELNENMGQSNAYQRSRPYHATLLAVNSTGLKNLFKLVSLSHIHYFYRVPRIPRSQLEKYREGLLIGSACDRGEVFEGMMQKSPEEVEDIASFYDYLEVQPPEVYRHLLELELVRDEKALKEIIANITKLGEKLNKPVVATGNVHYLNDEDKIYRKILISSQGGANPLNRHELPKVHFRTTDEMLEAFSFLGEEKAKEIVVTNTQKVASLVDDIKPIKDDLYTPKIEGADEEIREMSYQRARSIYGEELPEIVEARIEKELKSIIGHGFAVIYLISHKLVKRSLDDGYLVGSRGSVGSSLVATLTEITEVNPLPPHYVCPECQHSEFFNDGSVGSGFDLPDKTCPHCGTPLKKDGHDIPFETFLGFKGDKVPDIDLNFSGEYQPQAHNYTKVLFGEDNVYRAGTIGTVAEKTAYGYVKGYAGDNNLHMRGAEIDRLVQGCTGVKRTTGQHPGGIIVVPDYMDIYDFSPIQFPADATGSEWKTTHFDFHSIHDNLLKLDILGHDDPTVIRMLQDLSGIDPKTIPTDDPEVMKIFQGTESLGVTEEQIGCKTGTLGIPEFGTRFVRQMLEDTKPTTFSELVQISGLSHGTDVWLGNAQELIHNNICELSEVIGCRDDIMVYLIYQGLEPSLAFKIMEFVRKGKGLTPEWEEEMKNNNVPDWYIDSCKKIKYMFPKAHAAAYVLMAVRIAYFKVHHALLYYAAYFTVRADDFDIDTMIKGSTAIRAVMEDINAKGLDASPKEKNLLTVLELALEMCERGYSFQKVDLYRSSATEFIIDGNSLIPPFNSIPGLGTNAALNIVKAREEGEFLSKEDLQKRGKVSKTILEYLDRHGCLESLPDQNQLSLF
Sequence of Tumor susceptibility gene 101 protein (Homo sapiens) (Q99816 whole entry, looked up, the tested form may be a part): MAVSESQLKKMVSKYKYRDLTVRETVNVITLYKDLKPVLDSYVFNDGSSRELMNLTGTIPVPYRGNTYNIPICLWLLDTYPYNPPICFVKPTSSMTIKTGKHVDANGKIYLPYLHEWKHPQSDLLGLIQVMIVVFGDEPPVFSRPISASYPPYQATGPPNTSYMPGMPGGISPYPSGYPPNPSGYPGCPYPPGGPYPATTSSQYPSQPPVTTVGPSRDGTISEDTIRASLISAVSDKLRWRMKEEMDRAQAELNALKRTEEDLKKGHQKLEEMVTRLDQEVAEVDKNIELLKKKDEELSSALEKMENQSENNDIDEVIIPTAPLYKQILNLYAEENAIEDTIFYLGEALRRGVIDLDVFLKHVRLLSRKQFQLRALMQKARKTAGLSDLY
Sequence of Chromobox protein homolog 1 (Homo sapiens) (P83916 whole entry, looked up): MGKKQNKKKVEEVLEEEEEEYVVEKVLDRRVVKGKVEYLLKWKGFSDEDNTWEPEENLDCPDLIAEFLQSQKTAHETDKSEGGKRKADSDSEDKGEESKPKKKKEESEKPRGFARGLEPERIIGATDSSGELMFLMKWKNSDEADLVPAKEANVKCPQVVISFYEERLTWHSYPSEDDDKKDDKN

Cc1ccc(C(=O)Nc2ccc(S(=O)(=O)O)c3cc(S(=O)(=O)O)cc(S(=O)(=O)O)c23)cc1NC(=O)c1cccc(NC(=O)Nc2cccc(C(=O)Nc3cc(C(=O)Nc4ccc(S(=O)(=O)O)c5cc(S(=O)(=O)O)cc(S(=O)(=O)O)c45)ccc3C)c2)c1
active: [1] 3290 nM | [2] 7520 nM | [8] 336 nM | [9] 8.91 µM and 1.89 µM | [10] 2000 nM | [17] 2.51 µM and 5.62 µM and 1.26 µM
inactive: [3] | [4] | [5] | [6] | [7] | [11] | [12] | [13] | [14] | [15] | [16]

N[C@@H](Cc1c[nH]c2ccc(O)cc12)C(=O)O
inactive: [1] | [2] | [18] | [4] | [6] | [7] | [8] | [9] | [10] | [11] | [12] | [13] | [14] | [15] | [16]

O=C1c2c(O)ccc(O)c2C(=O)c2c(NCCNCCO)ccc(NCCNCCO)c21
active: [2] 1500 nM | [6] 2080 nM | [8] 2990 nM | [9] 2.82 µM and 6.7 µM | [10] 5620 nM
inactive: [18] | [4] | [7] | [19] | [11] | [12] | [13] | [14] | [15] | [16]

Fc1ccc([C@@H]2CCNC[C@H]2COc2ccc3c(c2)OCO3)cc1
inactive: [1] | [2] | [18] | [4] | [7] | [19] | [8] | [11] | [13] | [15] | [16]
active: [9] 35.5 µM

O=c1c(O)c(-c2ccc(O)c(O)c2)oc2cc(O)cc(O)c12
inactive: [18] | [4] | [7] | [19] | [11] | [12] | [13] | [14]

Cn1cnc2c1c(=O)[nH]c(=O)n2C
inactive: [1] | [2] | [18] | [4] | [6] | [7] | [19] | [8] | [9] | [10] | [11] | [12] | [13] | [14] | [15] | [16]

COc1ccc(C2CNC(=O)C2)cc1OC1CCCC1 (stereo unspecified)
inactive: [1] | [2] | [18] | [4] | [6] | [8] | [9] | [10] | [11] | [12] | [13] | [14] | [15] | [16]

CN(C)CCOC(c1ccccc1)c1ccccc1
inactive: [1] | [18] | [3] | [4] | [6] | [7] | [8] | [10] | [11] | [12] | [13] | [14] | [15] | [16]

CN(C)CCCN1c2ccccc2CCc2ccc(Cl)cc21
inactive: [1] | [2] | [18] | [4] | [7] | [8] | [9] | [10] | [11] | [13] | [14] | [15]
active: [6] 1310 nM

O=C1N(c2ccccc2)c2ccccc2C1(Cc1ccncc1)Cc1ccncc1
inactive: [1] | [2] | [18] | [4] | [7] | [19] | [8] | [9] | [10] | [11] | [12] | [14] | [15] | [16]

CCOC(=O)Nc1ccc(NCc2ccc(F)cc2)nc1N
39.8 µM (active) and inactive: [9]
inactive: [1] | [2] | [4] | [7] | [11] | [12] | [13] | [14] | [15] | [16]

CN1C2CCC1CC(OC(=O)C(CO)c1ccccc1)C2 (stereo unspecified)
inactive: [2] | [18] | [3] | [4] | [6] | [9] | [11] | [12] | [14] | [15] | [16]

O=C(Nc1ccc([N+](=O)[O-])cc1Cl)c1cc(Cl)ccc1O
inactive: [1] | [2] | [18] | [4] | [7] | [8] | [9] | [10] | [11] | [12] | [13] | [14] | [15]

COC(=O)Nc1nc2ccc(C(=O)c3cccs3)cc2[nH]1
inactive: [1] | [2] | [18] | [4] | [7] | [19] | [9] | [10] | [11] | [12] | [13] | [14] | [15] | [16]

O=C1Cc2cc(CCN3CCN(c4nsc5ccccc45)CC3)c(Cl)cc2N1
inactive: [1] | [2] | [18] | [4] | [7] | [8] | [9] | [11] | [14] | [15]

O=c1c(-c2ccc(O)cc2)coc2cc(O)cc(O)c12
inactive: [1] | [2] | [18] | [4] | [7] | [8] | [9] | [10] | [11] | [12] | [13] | [14] | [15] | [16]
